An excerpt weighted towards active compounds, which were near 6.5% of everything screened.
FMDV inh = blocks foot and mouth disease virus; 1.2% of 410,000 active; FMDV antiviral cell-based qHTS; Potency, µM (top dose mostly 57.9 µM), for the others: at the highest dose activity change, negative = inhibition, hits mostly inhibitors; calls by dose curve; tested in HEK293T cells; also: read-out not given here; potency is read from the fitted curve at half-maximal effect; nearly all actives have a fitted effect of over 45% in size
LASV entry inh = inhibitors of Lassa virus binding or cell entry; Potency, µM (series often up to 37.9 µM), for inactives: at the highest dose activity change, negative = inhibition, actives largely listed as inhibitors; AID 540256; Lassa virus pseudotype entry inhibition, cell reporter; 1.2% of 300,000 active; calls by dose curve; tested in HEK293 cells; also: potency is read from the fitted curve at half-maximal effect; nearly all actives have a fitted effect of over 50% in size
Vaccinia mCherry = vaccinia inhibition (mCherry reporter); 0.63% of 310,000 active; Vaccinia virus mCherry reporter infection, fluorescence; Potency, µM (doses to about 36.5 µM), inactives show at the highest dose activity change, negative = inhibition, usual class: inhibitors; calls by dose curve; tested in A549 cells; also: potency is read from the fitted curve at half-maximal effect; nearly all actives have a fitted effect of over 35% in size
HCMV antiviral = blocks human cytomegalovirus replication; HFF cells, HCMV-luciferase reporter, 72 h; stronger effect = lower value; activity change, negative = inhibition, % at 57.5 µM; 4.5% of 410,000 active; AID 1259415; in the data active = activity change below about -60%; inconclusive = no clear call, values can overlap the other calls; inactive = above about -39%
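Human foreskin fibroblasts infected with luciferase-reporter HCMV at MOI 1 PFU/cell, compounds at two doses. Luciferase measured 72 h post infection; normalized to buffer-only basal and Salinomycin (10uM) controls.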
Marburg entry inh = Marburg virus entry inhibition; Marburg virus pseudotyped entry inhibition, cell reporter; Potency, µM (top dose mostly 37.8 µM), inactives show top-dose activity change, negative = inhibition, usual class: inhibitors; 1.8% of 300,000 active; AID 540276; calls by dose curve; tested in HEK293 cells; also: potency is read from the fitted curve at half-maximal effect
Vaccinia Venus = vaccinia inhibition (Venus reporter); Vaccinia virus Venus reporter expression, fluorescence; Potency, µM (top dose mostly 36.5 µM), without a hit: top-dose activity change, negative = inhibition, actives largely listed as inhibitors; 0.46% of 330,000 active; calls by dose curve; tested in A549 cells; also: potency is read from the fitted curve at half-maximal effect; nearly all actives have a fitted effect of over 30% in size
Active calls of the source: *; i = inactive; ? = inconclusive; · = no result shown; ! = not active in a repeat; [ ] = another dose, or the depositor's remark. % is scaled to controls: 0 for no effect and ±100 for the full control effect.

SMILES	FMDV inh	LASV entry inh	Vaccinia mCherry	HCMV antiviral	Marburg entry inh	Vaccinia Venus
CN(Cc1nc2ccccc2c(=O)[nH]1)C(=O)c1cccc(S(=O)(=O)N2CCc3ccccc32)c1	-13%	4µM*	?	-67*	?	8%
Cc1n[nH]c(C)c1S(=O)(=O)N(CC(=O)Nc1ccc(C(F)(F)F)cc1)c1ccc(C(C)C)cc1	-27%	-6%[46.1 µM]	?	-96*	?	?
COc1ccc(CNC(=O)c2cccc(S(=O)(=O)N3CCCCC3)c2)cc1OC	?	·	·	-87*	·	·
C1=Cc2ccccc2/C1=C(\Cc1ccncc1)Oc1ccncc1	·	·	-21%	·	·	?
Cc1cc(C)cc(-n2cnc3cc(C(=O)NCCc4ccccc4)ccc32)c1	24%	3%[46.1 µM]	-24%	-99*	·	-24%
Cc1nc2cnc(N3CCOCC3)nc2n(CCc2ccccc2)c1=O	-15%	·	·	·	·	·
COc1cccc(-c2cc(NC=O)c3ncc(-c4ccc(OC)c(OC)c4)n3c2)c1	-27%	·	?	221	·	?
COc1ccc(C(=O)CN2CCN(c3cc(C)nc4ccccc34)CC2)cc1	?	·	·	-61*	·	·
Cc1ccc(NC(=O)c2ccc3c(c2)OCCO3)cc1C	13µM*	?	6%	-26	?	-7%
CC1CCc2c(c3ccccc3n2C(=O)CCl)C1 (stereo unspecified)	20µM*	-8%[46.1 µM]	-28%	-13	-24%[46.1 µM]	-26%
COc1cccc(/C=C/c2nc(C#N)c(N3CCCCC3)o2)c1	0%	-18%[46.1 µM]	2%	-8	1%[46.1 µM]	1%
CCOc1ccc(CC(=O)NCCc2csc(-c3ccc(C(F)(F)F)cc3)n2)cc1	?	10%[46.1 µM]	-17%	-10	·	-2%
CCNC(=O)C1(C)CCN(C(=O)c2ccccc2F)C1 (stereo unspecified)	-14%	·	9%	-98*	·	-2%
C=CCc1cc(Cl)ccc1OCCOCCNC(C)CC (stereo unspecified)	-26%	?	-6%	-11	11µM*	4%
Cc1ccccc1Cn1cnc2c(cnn2C(C)(C)C)c1=O	0%	?	·	6	-5%	-19%
Cc1onc(-c2ccccc2)c1-c1ccnn1S(=O)(=O)c1ccc(Cl)cc1	-26%	-11%	-6%	0	11%[14.2 µM]	0%
Cc1ccc(OC(=O)CN2C(=O)c3ccccc3C2=O)cc1C	-12%	24%[46.1 µM]	i	-61*	20%[46.1 µM]	-13%
CCc1ccc(/C=C2\SC(=S)N(CCC(=O)NCCCN3CCOCC3)C2=O)cc1	1%	4%[46.1 µM]	-29%	-74*	?	-12%
O=S(=O)(c1ccc(Cl)cc1)N1CCN(c2nc(Nc3cc(Cl)ccc3O)nc3ccccc23)CC1	·	·	0%	·	·	-17%[20.9 µM]
Cc1c(C(C)C)c(=O)n(-c2ccc(S(=O)(=O)NC3CCCCC3)cc2)n1C	-29%	?	i	-89*	?	-9%
COC(=O)[C@@H]1CCCN1C(=O)c1c(OC)cc(=O)n2c1CCN(Cc1ccc3nsnc3c1)CC2	-4%	·	-10%	·	·	-7%
CCc1ccc2c(CN3CCN(Cc4ccccc4)CC3)cc(=O)oc2c1	0%	1%	55%	-4	-3%[46.1 µM]	-17%
CCOC(=O)C(CC)n1nc(C)c2c(C)n(-c3ccc(C)cc3)nc2c1=O (stereo unspecified)	-20%	9%[46.1 µM]	-8%	?	2%[46.1 µM]	-10%
Cc1ccc(C(C(=O)NCc2ccco2)N(C(=O)CNC(=O)c2cccs2)c2c(C)cc(C)cc2C)cc1 (stereo unspecified)	11%	?	-11%	-78*	?	-8%
O=C(Nc1ccc(Cl)cc1Cl)C1=Cc2ccccc2OC1	-32%	13µM*	-26%	69	?	-17%
SMILES	FMDV inh	LASV entry inh	Vaccinia mCherry	HCMV antiviral	Marburg entry inh	Vaccinia Venus
C/C1=C\CC(C)(C)/C=C/C(=O)[C@@H](C)CCC[C@H](C)CC(=O)C1	·	·	·	-1	·	·
FC(F)(F)C1=Nc2cccc3cccc(c23)N1	16µM*	?	-13%	-13	4%	1%
CCOC(=O)C(C)Oc1cccc2c(=O)n(CC(=O)NCc3ccccc3)ccc12 (stereo unspecified)	-24%	?	-14%	-89*	?	-24%
CC1=CC2C(=O)c3cccc(O)c3C(=O)C2C(O)=C1 (stereo unspecified)	3%	·	·	·	·	·
Cc1nn(S(=O)(=O)c2cccs2)c(C)c1Sc1ccc([N+](=O)[O-])cc1	14µM*	?	?	-84*	-13%[46.1 µM]	?
CN(C)CCCN(Cc1ccccc1)C(=S)Nc1cccc(C(F)(F)F)c1	-15%	?	-7%	-38	?	-15%
Cc1cc(C)nc(SC(C(=O)O)c2ccccc2)n1 (stereo unspecified)	2%	18%	-13%	1	18%	-16%
O=C(CC1CCCCC1)N1CCCC(c2nc(-c3ccc(S(=O)(=O)N4CCCC4)cc3)no2)C1 (stereo unspecified)	·	-24%	-12%	-71*	-26%	-28%
NS(=O)(=O)c1ccc(NC(=S)Nc2ccn(Cc3cccc4ccccc34)n2)cc1	?	3.5µM*	-26%	-79*	6.3µM*	-30%
CC(C)(C)NCC(O)CON=C1c2ccccc2-c2ccccc21 (stereo unspecified)	?	·	?	-5	10µM*	?
COCC(=O)Nc1nc(-c2ccc([N+](=O)[O-])cc2)cs1	11%	·	·	-89*	·	·
N=c1c(C(=O)NCCc2ccccc2)cc2c(=O)n3ccccc3nc2n1CCCN1CCOCC1	-4%	?	-19%	-17	7.1µM*	2%
CCCn1c2ccccc2c2nnc(SCC(=O)Nc3cccc(C(C)=O)c3)nc21	?	-14%[46.1 µM]	?	-24	?	?
Nc1nc(-c2ccc([N+](=O)[O-])cc2)cs1	30%	7%	-13%	-79*	?	-11%
O=C1C2ON(c3ccccc3)C(c3ccncc3)C2C(=O)N1c1ccc(N2CCOCC2)cc1 (stereo unspecified)	-2%	·	-21%	-75*	-7%	-6%
CN1C(=O)C(CC(=O)NCCc2ccccc2)N(NC(=O)c2ccc(Cl)cc2)C1=S (stereo unspecified)	-10%	·	·	-74*	·	·
Cn1nnnc1SCC(=O)Nc1ccccc1[N+](=O)[O-]	-18%	-3%	·	-8	?	-17%
CC1CCCN(Cc2c(O)ccc3c(=O)c(-c4ccc(Cl)cc4)c(C(F)(F)F)oc23)C1 (stereo unspecified)	-18%	23%[46.1 µM]	-1%	-12	4%[46.1 µM]	1%
COc1ccc(NS(=O)(=O)c2ccc(NC(=O)c3ccc(CN4CCOCC4)cc3)cc2)cc1	-28%	?	?	-89*	?	-25%
Cc1nn(Cc2ccc(Cl)c(Cl)c2)c(C)c1NC(=O)c1cc(-c2ccc3c(c2)OCO3)on1	?	?	·	-73*	6.5µM*	·
COc1ccc(NC(=O)c2cc(C)nc3c2c(C)nn3-c2cccc(Cl)c2C)c(OC)c1	-11%	?	-16%	-7	·	-23%
COc1cccc(NC(=O)C2(C)CCN2C(C)C)c1OC (stereo unspecified)	-20%	·	16%	-6	·	4%
COc1ccc(N2C(S)=C(C#N)C(=O)NC2c2ccco2)cc1 (stereo unspecified)	-5%	11%	-8%	-35	-4%	-14%

Screening data from PubChem.
